# High-throughput results from PubChem BioAssay.
# HT1080NT lethal – kills 2HG-producing HT-1080-NT fibrosarcoma cells; HT-1080-NT fibrosarcoma viability, CellTiter-Glo ATP luminescence, 48 h; Potency, µM (top dose mostly 46.1 µM), without a hit: at the top dose activity, negative = less viability, most hits filed as cytotoxic; 1.6% of 360,000 active;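 further: NT is the 2HG producing partner of a matched IDH1 knockdown line; 0% = DMSO-treated cells and -100% = media-only wells without cells; nearly all actives have a fitted effect of over 55% in size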
#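 A 48-hour cytotoxicity screen used HT-1080-NT cells plated 2 hours before compound delivery. ATP-based CellTiter-Glo luminescence measured viability, normalized to DMSO and no-cell controls.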
# HT1080 IDH1KD tx – toxicity to HT-1080 IDH1 knockdown cells (counter line); HT-1080 IDH1 knockdown viability, ATP luminescence, 48 h; Potency, µM (doses to about 46.1 µM), for the others: top-dose activity, negative = toxicity, most hits filed as cytotoxic; 2% of 360,000 active;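 further: 0% = DMSO wells and -100% = cell-free medium wells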
#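 Knockdown cells (IDH1KD HT-1080) received compounds 2 h after plating at 750 cells/well and were kept 48 h at 37 °C in 5% FBS RPMI. A CellTiter-Glo luminescence read gave % activity for curve fitting.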
# KB-V1 MDR tox – kills drug-selected multidrug resistant KB-V1 cells | KB-V1 MDR cells viability, CellTiter-Glo, 72 h | Potency, µM (series often up to 46.1 µM), most hits filed as cytotoxic | 3.4% of 400,000 active | AID 1347076; further: nearly all actives have a fitted effect of over 60% in size
#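 Cytotoxicity toward P-gp-expressing KB-V1 cells was determined as loss of CellTiter-Glo luminescence after 72 h at 37 degrees C. Compounds were tested in quantitative HTS format across a concentration range, with curves fitted to normalized data.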
# KB-3-1 tox – KB-3-1 parental cell cytotoxicity; Potency, µM (highest dose often 46.1 µM), usual class: cytotoxic; KB-3-1 viability, CellTiter-Glo ATP luminescence, 72 h; 1.4% of 400,000 active; further: nearly all actives have a fitted effect of over 60% in size
#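 KB-3-1 cells, DMEM (no phenol red) + 10% FBS; compound by pin transfer, 72 h, 37 °C. Readout: CellTiter-Glo luminescence after 10 min. Data normalized, curve-fitted.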
# An asterisk follows results filed as active; i = inactive; ? = inconclusive; . = no result given; [ ] = remark or other dose. Hits are enriched below; roughly 5.7% of the tested compounds scored in any of these assays. The call rests on the fitted dose curve; in most records, active means well fitted curve in the direction sought with a large enough effect; inconclusive means small, poorly fitted or top-dose-only effect, or another doubt; inactive means no such curve, though single readings can be large; an effect the other way counts as inactive or inconclusive. Unless noted, on the % scale 0 is the no-effect control and ±100 the full control effect; potency means the concentration at half of the fitted maximal effect.
SMILES,HT1080NT lethal,HT1080 IDH1KD tx,KB-V1 MDR tox,KB-3-1 tox
CCCn1c(CN2CCN(c3ccc(OC)cc3)CC2)nc2c1c(=O)[nH]c(=O)n2C,.,.,i,?
Cc1cc(Br)ccc1OCCCCNC(C)(C)C,13µM*,?,i,?
CCCC(=O)N1CCN(c2ccc(NC(=O)c3cccs3)cc2Cl)CC1,-4%,2%,i,i
Cc1ccc(NC(=O)c2cccn2-c2nnc(N3CCCCC3)s2)cc1Cl,.,.,i,i
Cc1ccc(/C=N/NC(=O)Cc2ccc(Cl)cc2)c(O)c1,?,18µM*,7.3µM*,?
CCCOc1nc2c(c(=O)n(C)c(=O)n2C)n1Cc1cccc2ccccc12,10%,7%,5.8µM*,i
N#Cc1c(N2CCCC(O)C2)nc(N)c2c(N)nc3c(c12)CC(=O)N3C12CC3CC(CC(C3)C1)C2 (stereo unspecified),-16%,-14%,15µM*,4.1µM*
Cc1ccc(-n2cc(C(=O)c3cc(Cl)ccc3O)cc(C#N)c2=O)cc1,-11%,-1%,16µM*,i
CN1CCN(S(=O)(=O)c2cccc(C(=O)N(C)CC(=O)Nc3ccc(F)c(F)c3F)c2)CC1,5%,1%,i,i
CCOC(=O)c1cc2c(=O)n3ccccc3nc2n(CC2CCCO2)c1=NC(=O)c1ccc(F)cc1 (stereo unspecified),.,.,i,i
COc1ccc(N=C2SC(CC(=O)Nc3ccccc3)C(=O)N2Cc2ccccn2)cc1 (stereo unspecified),-27%,-8%,?,i
Clc1ccc(CN2CCN(c3ncnc4scc(-c5cccs5)c34)CC2)cc1,-19%,-29%,13µM*,?
CC1CCCCC1NS(=O)(=O)CCNC(=O)c1ccccc1 (stereo unspecified),-4%,-3%,21µM*,i
CCOc1ccccc1CNC(=O)CN1C(=O)C2CCCCN2c2ccc(C(=O)N(C)C)cc21 (stereo unspecified),.,.,i,i
CCOc1ccc(NC(=O)N2CCOc3ccccc32)cc1,.,.,i,i
COc1ccc(OC)c(NS(=O)(=O)c2ccc(NC(C)=O)cc2)c1,-12%,-27%,21µM*,?
N#CC1=C(N)Oc2cc(N)ccc2C1c1cccc(Br)c1 (stereo unspecified),?,?,?,8.2µM*
Clc1ccc(-c2csc3ncnc(N4CCc5ccccc5C4)c23)cc1,-3%,-10%,16µM*,i
N#CCC(=O)N/N=C/c1cn(Cc2ccccc2C#N)c2ccccc12,-1%,5%,i,i
Cc1ccc(N(CC(=O)Nc2ccc(Br)cc2)S(=O)(=O)c2cccs2)cc1,.,.,i,i
Cc1ccc(C)c(S(=O)(=O)N2CCCCC2CCNC(=O)C(=O)NCc2ccccc2)c1 (stereo unspecified),?,?,?,26µM*
CCOC(=O)N1CCN(Cc2cc(Cl)c3cccnc3c2O)CC1,5.8µM*,3.3µM*,i,?
CN(C)c1ccc(/C=N/OC(=O)Nc2ccccc2Cl)cc1,0%,-6%,?,23µM*
CCc1ccc(NC(=S)Nc2cccc3cnccc23)cc1,-5%,-3%,21µM*,?
Cn1nc(CC(=O)Nc2ccc3c(c2)OCCO3)c2ccccc2c1=O,-5%,-17%,i,?
SMILES,HT1080NT lethal,HT1080 IDH1KD tx,KB-V1 MDR tox,KB-3-1 tox
Cc1c(Cl)c([N+](=O)[O-])nn1CC(=O)NC(C)C1CC2CCC1C2 (stereo unspecified),-3%,-6%,i,23µM*
O=C(Nc1nnc(CCc2ccccc2)s1)C1CCN(C(=O)c2ccco2)CC1,.,.,i,i
CC/C(=N\Nc1ccnc2cc(Cl)ccc12)c1ccc(O)cc1,18µM*,16µM*,i,?
Cc1c(C(=O)NC(Cc2ccccc2)c2nc3ccccc3[nH]2)cccc1[N+](=O)[O-] (stereo unspecified),-14%,-12%,?,i
COc1ccc(OC)c(-c2cc(C(=O)NC(C)c3ccccc3)no2)c1 (stereo unspecified),.,.,i,i
CCn1c(O)c(N=N)c2ccccc21,5%,0%,i,i
CCN1C(=O)C2(Nc3ccccc3-c3nc4ccccc4n32)c2cc(OC)ccc21 (stereo unspecified),-8%,-5%,13µM*,?
COc1ccc(NC(=O)N2CCCc3ccccc32)cc1,-2%,8%,i,i
Cc1oc(-c2ccc(Cl)cc2)nc1Cn1c(=O)cc(-c2ccccc2)c2c(C)nn(C)c21,.,.,i,i
N#Cc1ccc(Oc2cccc3cccnc23)c([N+](=O)[O-])c1,2%,0%,21µM*,i
O=C(c1ccc2c(c1)OCCO2)N1CCCCC1,12%,6%,?,i
COc1ccc(-n2c(NC(=O)c3ccco3)c(C#N)c3nc4ccccc4nc32)cc1,-21%,-13%,21µM*,?
CCN1C(=O)/C(=C\N2CCN(C)CC2)SC1=S,14%,23%,i,i
COc1ccc(-c2csc(NC(=O)CCCc3nc4ccccc4c(=O)[nH]3)n2)cc1OC,1%,-1%,i,i
CCCn1c(=O)c(C(=O)NNS(=O)(=O)c2ccc(C)cc2)c(O)c2ccccc21,?,33µM*,?,?
O=S(=O)(c1nccs1)N1CCN(c2nc(-c3cccs3)nc3ccccc23)CC1,1%,-1%,.,.
COc1ccc2c(C)c(CC(=O)NCc3ccc(C)cc3)c(=O)oc2c1OC,.,.,?,i
CCC1=C[C@@H]2CN(C1)Cc1c([nH]c3ccccc13)[C@@](C(=O)OC)(c1cc3c(cc1OC)N(C)[C@H]1[C@@](O)(C(=O)OC)[C@H](OC(C)=O)[C@]4(CC)C=CCN5CC[C@]31[C@@H]54)C2,.,.,?,0.029µM*
CC(NS(=O)(=O)OCC(Cl)(Cl)Cl)c1ccc(C(C)(C)C)cc1 (stereo unspecified),?,29µM*,?,i
Cc1cccc(OCCNC(=O)c2cccc(Oc3ccc(C(F)(F)F)cc3[N+](=O)[O-])c2)c1,-4%,-8%,9.2µM*,18µM*
Cc1ccc(C(=O)N(CN2CCCC2=O)c2ccc(F)cc2)cc1C,23%,0%,18µM*,i
O=[N+]([O-])c1ccccc1/C=C1\C=Cc2ccccc21,.,.,i,i
Cc1ccc2c(c1)c1c3n2CCN(C(=O)c2cccc(C(F)(F)F)c2)C3CCC1 (stereo unspecified),.,.,i,i
O=C(Nc1ncccc1O)c1ccc2c(c1)OCO2,-33%,-20%,i,?
Fc1ccc(Sc2nc(-c3ccccc3)nnc2C(F)(F)F)cc1,23µM*,23µM*,i,16µM*
SMILES,HT1080NT lethal,HT1080 IDH1KD tx,KB-V1 MDR tox,KB-3-1 tox
Cc1cccc(Cn2c(=O)n(CC3CCC(C(=O)N4CCOCC4)CC3)c(=O)c3sccc32)c1 (stereo unspecified),.,.,i,i
CN(C)CCN1C(=O)c2oc3ccccc3c(=O)c2C1c1cccc(Br)c1 (stereo unspecified),0%,-2%,10µM*,i
COc1cc(/C=N/NC(=O)NC23CC4CC(CC(C4)C2)C3)ccc1O,26µM*,?,i,i
O=C1CCCC2=C1C(c1ccsc1)CC(=O)N2c1nnc(SCc2ccccc2)s1 (stereo unspecified),-5%,-5%,i,i
Cc1cccc2nc(CSc3nc4ccccc4o3)cn12,2%,28%,16µM*,?
CS(=O)(=O)N(CC(=O)Nc1ccc(CC#N)cc1)c1ccc(C23CC4CC(CC(C4)C2)C3)cc1,?,10µM*,?,i
CC(=O)/C(=N/Nc1ccccc1Cl)Sc1nnc(C(O)c2ccccc2)n1-c1ccccc1 (stereo unspecified),-1%,0%,16µM*,i
